Measured values from PubChem BioAssay (NCI).
This is part of a sample that, as a whole, favours compounds with a hit. Of some 79,000 tested, about 15% had one in any assay. Unmarked numbers belong to inactive results. Calls of active or inactive are those of the source. Rule as the data show it: active = growth inhibition above about 70%; inactive = the rest.

Assay: NCI Yeast Anticancer Drug Screen. Data for the cln2 rad14 strain (AID 165);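 also: 0% = growth equal to vehicle treated cultures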
Conditions: S. cerevisiae cln2 rad14 strain, at 50.0 µM, active compounds read high
Outline: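 Strain: cln2 rad14 yeast, altered in cell cycle control and DNA damage repair. Read-out: growth inhibition vs vehicle.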

Row | Structure (SMILES) | growth inhibition
1 | CCOC(=O)c1cc2cc([N+](=O)[O-])ccc2[nH]1 | 5.65%
2 | Cc1cc(NS(=O)(=O)c2ccc(NC(=O)c3cccn4c(=O)c5ccccc5nc34)cc2)no1 | 0.8%
3 | CN(C)/C=C(/N=C(C#N)C#N)C1OCCO1 | -27.1%
4 | Cc1cccc(C2=NC(=C3CCCCC3)C(=O)O2)c1 | 12.2%
5 | C1CCC(C(CCCCC(C2CCCCC2)C2CCCCC2)C2CCCCC2)CC1 | 16.1%
6 | COC(=O)c1ccc(CSc2ccc(N)cc2)cc1 | 40.1%
7 | O=C(OC1CCCC1)C1(O)CCCCC1 | 10.5%
8 | c1ccc(C(c2ccccc2)c2cc(-c3cc(C(c4ccccc4)c4ccccc4)[nH]n3)n[nH]2)cc1 | -28.6%
9 | Cn1c(N)c(-n2[nH]c(=O)n(-c3ccccc3)c2=O)c(=O)n(C)c1=O | -14.8%
10 | CCN(CC)CCN(C(=Nc1ccccc1)N1CCCCC1)c1ccccc1 | 19%
11 | CCOC(=O)c1c(C(F)(F)F)oc2c1ccc1nc3nonc3nc12 | 27.5%
12 | Cc1ccc(NC(=O)C(=O)CC(=O)c2c(C)n([O-])c3ccccc3[n+]2=O)cc1C | 9.35%
13 | O=C1Nc2cc([N+](=O)[O-])c(Br)cc2C1=O | 14.9%
14 | [O]=[W](=[O])([OH])[OH] | 11.7%
15 | O=C1c2ccccc2NC(c2cc(Cl)cc(Cl)c2O)N1CCc1ccccn1 (stereo not given) | 14.7%
16 | COC(=O)c1cc(-c2cccc3ccccc23)[nH]c(=O)c1C#N | 18.7%
17 | CN1CCN(C2CCCc3ccccc3C2O)CC1 (stereo not given) | -25.1%
18 | NCCCn1[nH]c(=O)c2ncccc2c1=O | -91.5%
19 | CCCC1OC(c2ccccc2)OCC1CC (stereo not given) | -36.9%
20 | Cc1ccccc1C(=O)NNC(=O)c1cccc2ccccc12 | 3.65%

Row | Structure (SMILES) | growth inhibition
21 | Cc1cc(-n2cnc3c(Cl)ncnc32)ccc1N | 5.05%
22 | COc1cc2c(cc1OC)C(c1ccccc1)OCC2 (stereo not given) | -46.1%
23 | O=C(Nc1cccc2ccccc12)c1ccc(Cl)c(Cl)c1 | 43.8%
24 | O=C([O-])c1ccc2c(c1)-c1nc-2nc2[n-]c(nc3nc(nc4[n-]c(n1)c1ccc(C(=O)[O-])cc41)-c1cc(C(=O)[O-])ccc1-3)c1ccc(C(=O)[O-])cc21.[Fe+2] | 3.65%
25 | COc1ccc(-n2c(=O)c(N=Nc3ccccc3)c(O)n(-c3ccccc3OC)c2=S)cc1 | -13.7%
26 | COc1ccc2c(c1)CCC1C(=O)NN=C21 (stereo not given) | -43.4%
27 | CC(=Nc1ccc(Cl)c(Cl)c1)c1ccncc1 | -31.6%
28 | CCOC(=O)CCNc1nc(N)nc(C)c1NC=O | 9.7%
29 | Brc1ccc2oc3ccccc3c2c1 | -5.5%
30 | C/C(N=NC(=S)N1CCCC1)=C1\C=CC=CN1O | -5.6%
31 | NC(=O)CS | -11.7%
32 | CCC(=O)C12CCCC1=NC(=N)N=C2C1=NC(=N)N=C2CCCC21C(=O)CC (stereo not given) | 2.75%
33 | COc1ccc([N+](=O)[O-])c2c(C)cc(=O)[nH]c12 | -9.5%
34 | CCC(c1ccc(Cl)cc1)N(CC)c1ccccn1 (stereo not given) | -52.4%
35 | COc1ccc(/C=C2/SC(=Nc3ccccc3)N(NC(=O)Cc3ccccc3)C2=O)c(OC)c1 | -12.8%
36 | CCOC(=O)c1n[nH]c(C)c1C/C(=N/O)c1ccccc1 | -14.9%
37 | CC(=O)N1OCCc2ccccc21 | -37.5%
38 | C(#CC(Sc1ccccc1)=C(Sc1ccccc1)Sc1ccccc1)Sc1ccccc1 | -32.3%
39 | O=C1C(Cl)=C(N(C(=O)c2ccccc2)C(=O)c2ccccc2)C(=O)c2ccccc21 | 74% (active)
40 | O=NN(CCCl)C(=O)NC1CCC(C(=O)O)CC1 (stereo not given) | -7.8%

Assay: NCI Yeast Anticancer Drug Screen. Data for the bub3 strain (AID 167)
Conditions: S. cerevisiae bub3 mutant strain, at 50.0 µM, active compounds read high
Outline: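 Compounds were applied to a genetically altered yeast strain carrying a cell-cycle control defect. Growth inhibition was scored against vehicle-treated controls.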

Row | Structure (SMILES) | growth inhibition
41 | CCOC(=O)c1cc2cc([N+](=O)[O-])ccc2[nH]1 | -7.2%
42 | Cc1cc(NS(=O)(=O)c2ccc(NC(=O)c3cccn4c(=O)c5ccccc5nc34)cc2)no1 | -14.7%
43 | CN(C)/C=C(/N=C(C#N)C#N)C1OCCO1 | 3.8%
44 | Cc1cccc(C2=NC(=C3CCCCC3)C(=O)O2)c1 | 4%
45 | C1CCC(C(CCCCC(C2CCCCC2)C2CCCCC2)C2CCCCC2)CC1 | -0.7%
46 | COC(=O)c1ccc(CSc2ccc(N)cc2)cc1 | 46.1%
47 | O=C(OC1CCCC1)C1(O)CCCCC1 | -2.15%
48 | c1ccc(C(c2ccccc2)c2cc(-c3cc(C(c4ccccc4)c4ccccc4)[nH]n3)n[nH]2)cc1 | -11.6%
49 | Cn1c(N)c(-n2[nH]c(=O)n(-c3ccccc3)c2=O)c(=O)n(C)c1=O | 14.6%
50 | CCN(CC)CCN(C(=Nc1ccccc1)N1CCCCC1)c1ccccc1 | 28.1%
51 | CCOC(=O)c1c(C(F)(F)F)oc2c1ccc1nc3nonc3nc12 | 20.9%
52 | Cc1ccc(NC(=O)C(=O)CC(=O)c2c(C)n([O-])c3ccccc3[n+]2=O)cc1C | 0.2%
53 | O=C1Nc2cc([N+](=O)[O-])c(Br)cc2C1=O | 5.8%
54 | [O]=[W](=[O])([OH])[OH] | -11.6%
55 | O=C1c2ccccc2NC(c2cc(Cl)cc(Cl)c2O)N1CCc1ccccn1 (stereo not given) | -25.1%
56 | COC(=O)c1cc(-c2cccc3ccccc23)[nH]c(=O)c1C#N | -6.6%
57 | CN1CCN(C2CCCc3ccccc3C2O)CC1 (stereo not given) | 1.3%
58 | NCCCn1[nH]c(=O)c2ncccc2c1=O | -21.6%
59 | CCCC1OC(c2ccccc2)OCC1CC (stereo not given) | 15.8%
60 | Cc1ccccc1C(=O)NNC(=O)c1cccc2ccccc12 | 0.45%

Row | Structure (SMILES) | growth inhibition
61 | Cc1cc(-n2cnc3c(Cl)ncnc32)ccc1N | 10.8%
62 | COc1cc2c(cc1OC)C(c1ccccc1)OCC2 (stereo not given) | -2.6%
63 | O=C(Nc1cccc2ccccc12)c1ccc(Cl)c(Cl)c1 | 63.5%
64 | O=C([O-])c1ccc2c(c1)-c1nc-2nc2[n-]c(nc3nc(nc4[n-]c(n1)c1ccc(C(=O)[O-])cc41)-c1cc(C(=O)[O-])ccc1-3)c1ccc(C(=O)[O-])cc21.[Fe+2] | 7.5%
65 | COc1ccc(-n2c(=O)c(N=Nc3ccccc3)c(O)n(-c3ccccc3OC)c2=S)cc1 | 8.95%
66 | COc1ccc2c(c1)CCC1C(=O)NN=C21 (stereo not given) | -23.1%
67 | CC(=Nc1ccc(Cl)c(Cl)c1)c1ccncc1 | 2.1%
68 | CCOC(=O)CCNc1nc(N)nc(C)c1NC=O | 5.9%
69 | Brc1ccc2oc3ccccc3c2c1 | 6.75%
70 | C/C(N=NC(=S)N1CCCC1)=C1\C=CC=CN1O | 7.95%
71 | NC(=O)CS | -14.1%
72 | CCC(=O)C12CCCC1=NC(=N)N=C2C1=NC(=N)N=C2CCCC21C(=O)CC (stereo not given) | -1.7%
73 | COc1ccc([N+](=O)[O-])c2c(C)cc(=O)[nH]c12 | -23.6%
74 | CCC(c1ccc(Cl)cc1)N(CC)c1ccccn1 (stereo not given) | 3.5%
75 | COc1ccc(/C=C2/SC(=Nc3ccccc3)N(NC(=O)Cc3ccccc3)C2=O)c(OC)c1 | -1.85%
76 | CCOC(=O)c1n[nH]c(C)c1C/C(=N/O)c1ccccc1 | -14.9%
77 | CC(=O)N1OCCc2ccccc21 | -5.5%
78 | C(#CC(Sc1ccccc1)=C(Sc1ccccc1)Sc1ccccc1)Sc1ccccc1 | 5.6%
79 | O=C1C(Cl)=C(N(C(=O)c2ccccc2)C(=O)c2ccccc2)C(=O)c2ccccc21 | 86% (active)
80 | O=NN(CCCl)C(=O)NC1CCC(C(=O)O)CC1 (stereo not given) | -0.75%
